# Laboratory results as given in PubChem BioAssay (Tox21).
# Results filed as inconclusive are left out. Where a call stands in place of a potency, no number is given. Activity calls are given as the source filed them. Unless noted, calls come from the whole dose curve; as a rule, active = well fitted curve in the direction sought with a large enough effect in the repeat runs; inconclusive = weak or mixed curves; inactive = no such curve, though single readings can be large; an effect the other way counts as inactive or inconclusive.
# What was measured:
# [1] = qHTS assay to identify small molecule phospholipidosis (PLD) inducers (AID 1259344; active = well fitted curve in the direction sought with a large enough effect; an effect the other way counts as inactive or inconclusive)
# How it was run: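 Phospholipid accumulation was scored by imaging: fixed, Hoechst-counterstained HepG2 cells stained with LipidTOX Red after 24 h compound exposure at 37 C. Read-outs were pit count and pit intensity per well or per cell, with amiodarone and DMSO controls.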
# [2] = qHTS assay to identify small molecule HDAC inhibitors (AID 1259364); note: potency is the fitted concentration of half-maximal effect;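 note: wild-type HCT-116 cells with endogenous class I/II HDAC activity; nearly all actives have a fitted effect of over 45% in size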
# How it was run: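 Quantitative high-throughput format: overnight-seeded HCT-116 cells got compounds for 2 hr at 37C; HDAC-Glo I/II reagent added, 30 min RT, luminescence measured.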
# [3] = qHTS assay to identify small molecule HDAC inhibitors - cell viability counter screen (AID 1259365); note: series mostly up to about 92 µM; nearly all actives have a fitted effect of over 50% in size
# How it was run: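 Following a 2hr exposure of overnight-plated wild-type HCT-116 cells to DMSO-delivered compounds, CellTiter-Glo was added and luminescence recorded after 30min at room temperature.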
# [4] = qHTS assay to identify small molecule agonists of the sonic hedgehog signaling (Shh) pathway - cell viability counter screen (AID 1259366); note: nearly all actives have a fitted effect of over 50% in size; note: potency is the fitted concentration of half-maximal effect
# How it was run: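 After a 4hr attachment at 37C, NIH/3T3 cells bearing an integrated Gli1-driven luciferase reporter were dosed with compounds. Treatment lasted 24hr, with the final hour including CellTiter-Fluor for a fluorescence viability measurement.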
# [5] = qHTS assay to identify small molecule antagonists of the sonic hedgehog signaling (Shh) pathway - cell viability counter screen (AID 1259367); note: nearly all actives have a fitted effect of over 55% in size; note: potency is the fitted concentration of half-maximal effect
# How it was run: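 Viability was read by CellTiter-Fluor fluorescence in the same wells, reagent added 23 hr into compound treatment and incubated 1 hr at 37C. The 3T3 Gli1-Luc reporter cells (2,000/well) received conditioned medium after compound and ran 24 hr.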
# [6] = qHTS assay to identify small molecule agonists of the sonic hedgehog signaling (Shh) pathway (AID 1259368; calls by dose curve;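 note: NIH/3T3-derived 3T3Gli1-Luc cells carrying a stable Gli1-driven firefly luciferase reporter; series mostly up to about 92 µM; nearly all actives have a fitted effect of over 15% in size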)
# How it was run: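 Quantitative high-throughput format using a Gli1-driven firefly luciferase reporter line derived from NIH/3T3 cells. After a 24 hr compound treatment at 37 C and 5% CO2, luminescence reported Gli1 response element activity.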
# [7] = target: Estrogen receptor beta (Homo sapiens) (UniProt Q92731); assay: qHTS assay to identify small molecule agonists of the estrogen receptor beta (ER-beta) signaling pathway (AID 1259377; active = well fitted activation curve with a large enough effect in the signal ratio in the repeat runs, not every such curve was filed as active; the % refers to the signal ratio)
# Sequence of Estrogen receptor beta (Homo sapiens) (Q92731 whole entry, looked up): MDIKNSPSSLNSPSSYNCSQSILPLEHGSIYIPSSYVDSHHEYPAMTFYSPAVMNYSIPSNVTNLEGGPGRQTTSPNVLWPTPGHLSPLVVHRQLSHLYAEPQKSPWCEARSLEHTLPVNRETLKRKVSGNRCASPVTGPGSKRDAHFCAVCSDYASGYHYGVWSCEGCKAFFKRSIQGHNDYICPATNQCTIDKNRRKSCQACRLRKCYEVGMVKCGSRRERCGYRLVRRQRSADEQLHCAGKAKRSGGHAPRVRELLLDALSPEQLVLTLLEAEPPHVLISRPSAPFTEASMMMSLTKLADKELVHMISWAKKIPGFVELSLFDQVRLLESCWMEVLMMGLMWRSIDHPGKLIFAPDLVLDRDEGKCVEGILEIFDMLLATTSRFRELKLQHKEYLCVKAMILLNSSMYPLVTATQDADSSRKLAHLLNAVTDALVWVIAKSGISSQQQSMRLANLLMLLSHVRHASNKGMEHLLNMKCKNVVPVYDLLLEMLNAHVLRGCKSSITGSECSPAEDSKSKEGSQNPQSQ
# How it was run: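 In HEK293T cells bearing a UAS-beta-lactamase reporter under ER-beta control, DMSO-delivered compounds were incubated for 16 hr at 37C. Activity was detected as fluorescence 2 hours after LiveBLAzer B/G FRET substrate addition.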
# [8] = qHTS assay to identify small molecule agonists of the androgen receptor (AR) signaling pathway in the presence of an antagonist - cell viability counter screen (AID 1259379); note: nearly all actives have a fitted effect of over 25% in size; note: potency is the fitted concentration of half-maximal effect
# How it was run: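 Nilutamide-containing (3.0uM final) MDA-kb2 cultures, 3,000 cells/well, were treated with compounds across 15 concentrations. After 16 hr at 37C with no CO2, cell viability was determined by CellTiter-Fluor fluorescence in the luciferase assay wells.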
# [9] = qHTS assay to identify small molecule antagonists of the estrogen receptor beta (ER-beta) signaling pathway - cell viability counter screen (AID 1259382);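 note: HEK293T cells carrying ER-beta-UAS-bla reporter stimulated with estradiol; series mostly up to about 92 µM; nearly all actives have a fitted effect of over 55% in size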
# How it was run: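 Viability is scored by CellTiter-Glo luminescence (30 min, room temperature) in ER-beta-UAS-bla HEK293T wells already read for reporter fluorescence. Compound exposure lasts 16 hr at 37C alongside 1nM 17-beta-estradiol in charcoal-stripped serum medium.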
# [10] = qHTS assay to identify small molecule agonists or antagonists of the thyroid stimulating hormone receptor (TSHR) signaling pathway - wild type cell line counter screen (AID 1259384; calls by dose curve)
# How it was run: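 Counter screen in untransfected Hek293: compounds (15-point titration, triplicate) plus phosphodiesterase inhibitor Ro20-1724 added after 18 h plating; 30 min RT. Intracellular cAMP via competitive d2/cryptate immunoassay, 1 h incubation.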
# [11] = target: Thyrotropin receptor (Homo sapiens) (UniProt P16473); assay: qHTS assay to identify small molecule antagonists of the thyroid stimulating hormone receptor (TSHR) signaling pathway (AID 1259385; calls by dose curve; note: nearly all actives have a fitted effect of over 20% in size)
# Sequence of Thyrotropin receptor (Homo sapiens) (P16473 whole entry, looked up): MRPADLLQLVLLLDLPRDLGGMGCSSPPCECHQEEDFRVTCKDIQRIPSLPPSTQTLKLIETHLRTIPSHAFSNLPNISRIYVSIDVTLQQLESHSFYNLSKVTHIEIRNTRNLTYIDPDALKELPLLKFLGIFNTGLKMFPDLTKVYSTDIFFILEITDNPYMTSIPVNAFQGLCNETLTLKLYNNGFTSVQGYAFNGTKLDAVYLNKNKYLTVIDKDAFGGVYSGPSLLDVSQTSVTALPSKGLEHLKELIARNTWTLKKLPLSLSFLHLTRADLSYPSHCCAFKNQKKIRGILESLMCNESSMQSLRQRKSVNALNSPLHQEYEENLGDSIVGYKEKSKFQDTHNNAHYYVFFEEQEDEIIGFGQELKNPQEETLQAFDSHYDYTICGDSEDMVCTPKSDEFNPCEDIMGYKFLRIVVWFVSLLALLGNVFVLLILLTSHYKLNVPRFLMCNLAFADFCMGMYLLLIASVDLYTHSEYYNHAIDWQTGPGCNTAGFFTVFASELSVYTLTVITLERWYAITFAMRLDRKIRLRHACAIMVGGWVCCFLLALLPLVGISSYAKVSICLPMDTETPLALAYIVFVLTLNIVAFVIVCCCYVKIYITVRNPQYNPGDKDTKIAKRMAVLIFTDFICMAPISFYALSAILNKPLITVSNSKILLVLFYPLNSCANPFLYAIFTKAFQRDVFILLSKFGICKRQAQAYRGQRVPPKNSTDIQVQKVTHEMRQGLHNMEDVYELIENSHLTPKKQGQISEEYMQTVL
# How it was run: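 Antagonist mode: compound-treated TSHR-expressing HEK293 cells were stimulated with 1.5 ng/mL TSH (final) in presence of Ro20-1724 for 30 min at RT. HTRF cAMP detection after 1 h; each compound tested at 15 concentrations, triplicate.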
# [12] = target: Estrogen receptor beta (Homo sapiens) (UniProt Q92731); assay: qHTS assay to identify small molecule antagonists of the estrogen receptor beta (ER-beta) signaling pathway (AID 1259378; active = well fitted inhibition curve with a large enough effect in the signal ratio in the repeat runs, not every such curve was filed as active; the % refers to the signal ratio)
# How it was run: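 Antagonist mode: compounds added to beta-lactamase reporter HEK293T ER-beta-UAS cells stimulated with E2 (1nM final), 16 hr at 37C. LiveBLAzer B/G FRET substrate, 2 hours room temperature, fluorescence read-out.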
# [13] = qHTS assay to identify small molecule agonists of the estrogen receptor beta (ER-beta) signaling pathway - cell viability counter screen (AID 1259380); note: nearly all actives have a fitted effect of over 30% in size; note: potency is the fitted concentration of half-maximal effect
# How it was run: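 Steps: plate ER-beta-UAS-bla HEK293T cells, rest 6 hr; add compounds in DMSO; incubate 16 hr at 37C, 5% CO2; add FRET substrate 2 hr; add CellTiter-Glo, wait 30 min at room temperature; read luminescence.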
# [14] = target: Estrogen receptor (Homo sapiens) (UniProt P03372); assay: qHTS assay to identify small molecule agonists of the estrogen receptor alpha (ER-alpha) signaling pathway in the presence of an antagonist (AID 1259383; calls by dose curve; note: top concentration of the series differs between compounds; nearly all actives have a fitted effect of over 15% in size)
# Sequence of Estrogen receptor (Homo sapiens) (P03372 whole entry, looked up): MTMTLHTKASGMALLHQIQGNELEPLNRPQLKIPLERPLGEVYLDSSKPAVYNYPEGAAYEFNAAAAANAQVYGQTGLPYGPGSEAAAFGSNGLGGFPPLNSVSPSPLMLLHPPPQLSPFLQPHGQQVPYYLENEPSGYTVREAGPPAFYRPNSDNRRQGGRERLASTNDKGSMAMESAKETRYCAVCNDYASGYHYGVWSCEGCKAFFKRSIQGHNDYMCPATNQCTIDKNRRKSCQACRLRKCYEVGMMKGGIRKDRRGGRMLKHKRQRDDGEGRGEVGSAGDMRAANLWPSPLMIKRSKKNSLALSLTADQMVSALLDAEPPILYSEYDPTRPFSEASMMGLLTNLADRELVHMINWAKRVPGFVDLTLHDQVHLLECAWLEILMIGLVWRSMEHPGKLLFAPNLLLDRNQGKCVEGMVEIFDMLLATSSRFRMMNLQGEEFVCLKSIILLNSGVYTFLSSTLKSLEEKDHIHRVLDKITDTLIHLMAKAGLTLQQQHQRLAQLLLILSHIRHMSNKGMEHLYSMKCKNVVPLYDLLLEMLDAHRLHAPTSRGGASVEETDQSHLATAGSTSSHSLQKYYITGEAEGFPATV
# How it was run: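 Readout was ERE-driven luciferase luminescence in VM7Luc4E2 cells, which express full-length ER-alpha endogenously. Compounds were tested at 15 concentrations for 22hr alongside 10.0nM ICI-182,780 (final concentration).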
# [15] = qHTS assay to identify small molecule agonists of the estrogen receptor alpha (ER-alpha) signaling pathway in the presence of an antagonist - cell viability counter screen (AID 1259386);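 note: cells exposed to compounds for 22 h at 37 °C before the viability read; nearly all actives have a fitted effect of over 30% in size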; note: potency is the fitted concentration of half-maximal effect
# How it was run: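 In this counter screen, compound effects on VM7Luc4E2 viability were tested in the presence of the antagonist ICI-182,780 at 10.0nM final. Compounds were dosed at 15 concentrations, exposure lasted 22hr, and the CellTiter-Fluor signal was read.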
# [16] = target: Estrogen receptor (Homo sapiens) (UniProt P03372); assay: qHTS assay to identify small molecule antagonists of the estrogen receptor alpha (ER-alpha) signaling pathway using the BG1 cell line in the presence of 0.1 nM 17-beta-estradiol (AID 1259244); note: nearly all actives have a fitted effect of over 50% in size
# How it was run: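 Reporter is a stably transfected luciferase under four estrogen responsive elements in VM7Luc4E2 cells expressing native full-length ER-alpha; inhibition of 0.1 nM (final) 17beta-estradiol-driven signal over 22 h is read by luminescence.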
# [17] = qHTS assay to identify small molecule antagonists of the sonic hedgehog signaling (Shh) pathway (AID 1259369; calls by dose curve; note: nearly all actives have a fitted effect of over 45% in size)
# How it was run: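 Stable Gli1-Luc reporter NIH/3T3 clone; quantitative HTS in stimulated mode with conditioned medium. Luminescence measured after 24hr compound treatment at 37 C.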
SMILES,Potency [1],Potency [2],Potency [3],Potency [4],Potency [5],Potency [6],Potency [7],Potency [8],Potency [9],outcome [10],Potency [11],Potency [12],Potency [13],Potency [14],Potency [15],Potency [16],Potency [17]
Cc1cc(-n2nc3ccc(Cl)cc3n2)c(O)c(C(C)(C)C)c1,inactive,inactive,inactive,inactive,inactive,inactive,inactive,inactive,inactive,inactive,inactive,,,,,,
O=S(=O)(O)c1ccc(N=Nc2c(O)ccc3ccccc23)cc1,,0.686 µM (active),,27.3 µM (active),27.3 µM (active),inactive,inactive,27.3 µM (active),,inactive,,inactive,43.3 µM (active),inactive,27.3 µM (active),,
O=C1NC(=O)[C@@H]2CC=CC[C@H]12,,inactive,inactive,inactive,inactive,inactive,inactive,inactive,,inactive,inactive,inactive,27.3 µM (active),,inactive,,
c1cnccn1,,inactive,inactive,inactive,inactive,,,inactive,inactive,inactive,inactive,,inactive,inactive,inactive,inactive,inactive
Cc1ccc(-c2ccccc2)cc1,,inactive,inactive,inactive,inactive,inactive,inactive,inactive,inactive,inactive,inactive,inactive,,,inactive,,inactive
